Reference: PubChem BioAssay (NCATS)
Records with an inconclusive call do not appear. Entries that show only a call come without a potency. Activity calls are given as the source filed them. Calls come from the whole dose curve; as a rule, active = well fitted inhibition curve with a large enough effect; inconclusive = small, poorly fitted or top-dose-only effect; inactive = no such curve, though single readings can be large or run the other way.

Tests used:
[1] = test system: Zika virus NS2B-NS3 protease (unlinked complex); test: Primary screen GU Rhodamine qHTS for Zika virus inhibitors: Unlinked NS2B-NS3 protease assay (AID 1347159); note: nearly all actives have a fitted effect of over 60% in size
In short: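 Noncovalent NS2B hydrophilic domain–NS3 protease domain complex (25 nM) preincubated 15 min at room temperature with compounds (up to 114 microM) in 10 mM Tris-HCl pH 8.0, 0.01% Tween 20; 1.5 microM Rhodamine110 substrate added, fluorescence change over 15 min fitted to Hill equation.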

[2] = test system: Zika virus NS2B-NS3 protease (linked construct); test: Primary screen NINDS Rhodamine qHTS for Zika virus inhibitors (AID 1347160); note: nearly all actives have a fitted effect of over 55% in size
In short: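 Purified linked NS2B-NS3 protease (NS2B hydrophilic domain joined to NS3 protease by flexible linker), 25 nM in 10 mM Tris-HCl pH 8.0, 0.01% Tween 20. Compounds titrated, 15 min preincubation at room temperature; 1.5 microM Rhodamine110 substrate, FITC fluorescence change over 15 min.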
Potency is the fitted concentration of half-maximal effect.

Row | Compound | Potency [1] | Potency [2]
1 | COc1c(F)cccc1C(=O)N1C[C@@H](C)CC[C@H]1CNc1ccc(Br)cn1 | inactive | inactive
2 | C=C(C)[C@@H]1CC=C(COC(=O)NC(=O)c2ncn3c(=O)n(C)nnc23)CC1 | inactive | inactive
3 | CCOc1cn(-c2ccc(F)cc2C)nc1C(=O)Nc1ccc(Oc2ccnc3cc(OC)c(OC)cc23)c(F)c1 | inactive | inactive
4 | C=CC(=O)Nc1ccc(CN2C(=O)N(c3cc(OC)cc(OC)c3)Cc3cnc(Nc4ccc(N5CCN(C)CC5)cc4)nc32)cc1 | inactive | inactive
5 | CCCCCCCCC(=O)N[C@H](CN1CCCC1)[C@H](O)c1ccc2c(c1)OCCO2 | inactive | inactive
6 | COc1ccc(CNCc2cccc3ccccc23)cc1 | inactive | inactive
7 | O=C(NC1CCN(CCCCC2(C(=O)NCC(F)(F)F)c3ccccc3-c3ccccc32)CC1)c1ccccc1-c1ccc(C(F)(F)F)cc1 | inactive | inactive
8 | COC(=O)c1ccc2c(c1)nc(NC(=O)c1ccccc1)n2CCCc1ccccc1 | inactive | inactive
9 | N#Cc1cnc2c(Cl)cc(NCc3cn(CCN4CCCCCC4)nn3)cc2c1Nc1ccc(F)c(Cl)c1 | inactive | inactive
10 | C=C1C(=O)OC2/C=C(\C)CC3C=C(CC/C=C(\C)CCC12)C(=O)O3 (configuration not stated) | inactive | inactive
11 | O=C(Nc1cccc(C(F)(F)F)c1)Nc1ccc(Br)cc1-c1nn[nH]n1 | 3.16 µM (active) | 17.8 µM (active)
12 | CC(C)c1cc2c(N3CCN(C4=NCC(C)(C)S4)CC3)ncnc2s1 | inactive | inactive
13 | COc1ccc(CCc2nc3c(C)c(-c4c(C)noc4C)c(C)cc3n2CCN2CCOCC2)cc1 | inactive | inactive
14 | C#CC(=O)N(c1ccc(OC)cc1OC)C(C(=O)NCC(=O)OCC)c1cccs1 (configuration not stated) | inactive | inactive
15 | C=C1C(=O)OC2/C=C(\COC(C)=O)CC/C=C(\C=O)CC(OC(=O)CC(C)C)C12 (configuration not stated) | inactive | inactive
16 | CCCCNc1ncc2c(-c3ccc(S(=O)(=O)N4CCOCC4)cc3)nn(C3CCC(O)CC3)c2n1 (configuration not stated) | inactive | inactive
17 | Cc1ccc(-c2ncc[nH]2)cc1NC(=O)c1ccc(OCc2ccccn2)cc1 | inactive | inactive
18 | O=C(c1ccccc1)c1c(O)cc(O)cc1O[C@@H]1O[C@H](CO)[C@@H](O)[C@H](O)[C@H]1O | inactive | inactive

Row | Compound | Potency [1] | Potency [2]
19 | CCNc1nc(Nc2cc(F)c(C(=O)N3CCOCC3)cc2OC)ncc1C(F)(F)F | inactive | inactive
20 | CN(C)C(CCOc1cccc2ccccc12)c1ccccc1 (configuration not stated) | inactive | inactive
21 | NC(=O)c1nc(Nc2ccccc2)sc1NC(=O)C1CCCCC1 | inactive | inactive
22 | Cc1cc(C)cc(-c2cnc3cc(Cl)c(-c4cccc(O)c4)cc3c2OCCCN)c1 | inactive | inactive
23 | C=C1C(=O)O[C@@H]2[C@H]3C(C)=CC(=O)C3=C(C)[C@@H](OC(=O)/C(C)=C\C)[C@H](O)[C@@H]12 | inactive | inactive
24 | COc1ccc(NC(=O)c2ccc(-c3ccc(C(=N)N)cc3C)cc2)cc1N1CCN(C)CC1 | inactive | inactive
25 | Cc1c(C(=O)NCc2cccnc2)nn(-c2ccc(Cl)cc2Cl)c1-c1ccc(Cl)cc1 | inactive | inactive
26 | C/C=C/C1=CC2=C(CO1)C(=O)C(C)(OC(=O)c1c(C)cc(O)cc1OC)C(O)C2 (configuration not stated) | inactive | inactive
27 | Cc1ccc(F)cc1S(=O)(=O)N[C@@H]1CCN(Cc2ccc(OC(C)C)cc2)C1 | inactive | inactive
28 | CC(C)(C)NC(=O)[C@H]1CC[C@H]2[C@@H]3CC[C@H]4NC(=O)CC[C@]4(C)[C@H]3CC[C@]12C | inactive | inactive
29 | C=C[C@@]1(C)C=C2C(=O)C(O)=C3[C@](C)(C(=O)O)CC[C@@H]4C[C@]34[C@]2(O)C(=O)C1 | inactive | inactive
30 | N#Cc1cc(-c2ccnc(Nc3ccc(N4CCOCC4)cc3)n2)ccc1OC1CCOCC1 | inactive | inactive
31 | COC(CCc1ccc(O)cc1)CC(=O)CCc1ccc(O)cc1 (configuration not stated) | inactive | inactive
32 | CN(C)C(=O)Nc1cc(-c2ccccc2)ccc1N(C)C | inactive | inactive
33 | Cc1cc(Nc2nc(-c3ccccc3)nc3ccccc23)n[nH]1 | inactive | inactive
34 | CC(C)C(C)C(O)C1CC23CC(=O)C4(O)C(=C2CCC3C1C)C=CC1(O)CC(O)CCC14C (configuration not stated) | inactive | inactive
35 | CN(C)CCN(Cc1ccc(-c2ccc(CNCCc3ccccc3)cc2)cc1)C(=O)CCC1CCCC1 | inactive | inactive
36 | COc1ccc([C@H]2Cc3cccc(O)c3C(=O)O2)cc1OC | inactive | inactive
